High-throughput results (PubChem BioAssay)
Sampled rows, rich in hits. Any-hit rate of the full collection: about 2.2%.
aSyn UTR inh: MLPCN primary screen, SNCA 5' untranslated region; inhibition, % (tested at 7.5 µM); actives 0.82% (n = 300,000); alpha-synuclein 5'UTR reporter, inhibitor activity; AID 1813; in the data active = inhibition above about 60%;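 note: H4 neuroglioblastoma cells stably carrying SNCA 5'UTR luciferase fusion; 0% = DMSO wells and 100% = positive control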
APP transl inh: APP translation inhibition | SH-SY5Y APP 5'UTR-luciferase reporter, luminescence | actives 0.82% (n = 190,000) | inhibition, % at 2 µM;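 active = inhibition above a set limit, derived from the sample mean plus 3 SD, cut at about 45% in these data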
IEC-6 cytotox: kills IEC-6 intestinal cells in KLF5 counter-screen; IEC-6 cytotoxicity, luminescence viability; inhibition, % at 5 µM; actives 0.78% (n = 290,000); AID 1825; in the data active = inhibition above about 22%;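 note: 0% = plate median of test compound wells and 100% = cytotoxic reference compound wells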
Ba/F3 V617F tox: reduce viability of Ba/F3 cells dependent on JAK2V617F | Ba/F3 EpoR-JAK2V617F viability, ATP luminescence | actives 1.1% (n = 220,000) | inhibition, % at 5.6 µM;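 active = inhibition above the campaign mean plus 3 SD over all tested compounds, cut at about 24% in these data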;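 note: cytokine-independent growth of Ba/F3 cells driven by EpoR plus mutant JAK2; 0% = DMSO-treated cells and 100% = JAK inhibitor I control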
BaF3 parental: reduces parental Ba/F3 cell viability, JAK2V617F counter-screen; CellTiter-Glo ATP luminescence; inhibition, % at 5.6 µM; actives 1.1% (n = 220,000);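 active = inhibition above a per-campaign cutoff, the mean inhibition of all tested compounds plus 3 SD, cut at about 27% in these data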;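 note: 0% = DMSO wells and 100% = JAK Inhibitor I control wells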
KLF5 inhibitor: kruppel-like factor 5 inhibition | DLD-1 KLF5 promoter-luciferase reporter, luminescence | inhibition, % at 5 µM | actives 0.23% (n = 290,000);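 active = inhibition above a per-plate limit of that plate's mean compound inhibition plus 3 SD, cut at about 60% in these data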;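 note: 0% = DMSO wells and 100% = LY294002 at 200 µM; higher means less KLF5 promoter-driven luciferase light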
The depositor's hits bear a star; ? = inconclusive; nt = no result shown.

SMILES | aSyn UTR inh | APP transl inh | IEC-6 cytotox | Ba/F3 V617F tox | BaF3 parental | KLF5 inhibitor
COc1ccccc1C(=O)NC(=S)/C=C1/N(C)c2ccccc2C1(C)C | -11 | 3 | -2 | 37* | 37* | -26
COCCCN(Cc1ccco1)C(=O)Cn1ncc2c(=O)oc3ccc(C)cc3c21 | 2 | nt | -3 | 1 | -3 | 9
CNC(=O)C(Sc1ccccc1)c1ccccc1 (stereo not given) | -13 | 49* | 0 | 2 | 3 | -9
O=C(Nc1ncccc1O)c1ccc(Oc2ccccc2)cc1 | -198 | nt | -2 | nt | nt | -87
CC(=O)Nc1ccc(S(=O)(=O)N(C)CCOCc2ccccc2)cc1 | 14 | 2 | 3 | 6 | 43* | 4
Cc1cccc(N2CCN(C(=O)C3CCN(c4nnc(-n5cccc5)s4)CC3)CC2C)c1 (stereo not given) | -14 | 15 | 2 | 6 | 45* | -3
CC(=O)Nc1ccc(C2=NN(Cc3nnc(-c4ccccc4)o3)C(=O)SC2)cc1 | 13 | -7 | 4 | -1 | 6 | -9
Cc1cc(O)c(-c2cc(C(=O)Nc3ccc(S(=O)(=O)N4CCOCC4)cc3)[nH]n2)cc1C | 14 | -10 | 2 | -2 | 3 | -13
COc1ccc(NC(=O)CN2C(=O)CSC(C)C2=O)c(OC)c1 (stereo not given) | -2 | -6 | -12 | -2 | 30* | -5
CC(=O)Nc1c(C(=O)N2CCN(c3ccccn3)CC2)cnn1-c1ccc(C)cc1 | 30 | 8 | -7 | 1 | 7 | -24
Cn1cc(CN2CCN(c3ccc(Cl)cn3)CC2)c(-c2ccccc2F)n1 | 5 | 7 | -2 | -1 | -1 | -24
Cn1cc(C(=O)N/N=C/c2c(O)ccc3ccccc23)ccc1=O | 96* | 50* | -6 | 1 | 7 | 32
CCCN(C(=O)COC(=O)C12CCC(=O)N1c1ccccc1S2)c1c(N)n(Cc2ccccc2)c(=O)[nH]c1=O (stereo not given) | -31 | nt | 1 | nt | nt | -15
C/C(=N\NC(=S)Nc1ccc(F)cc1)C1CC1 | -30 | 20 | -1 | 8 | 92* | -44
CC(C)c1ccccc1N=C1SCCCN1C(=O)c1cccc(N2C(=O)CCC2=O)c1 | -12 | nt | nt | nt | nt | nt
COc1cccc(/C=N/NC(=O)CNC(=O)c2ccc3c(c2)OCCO3)c1O | 27 | 5 | -5 | -2 | 6 | 0
COc1ccc(-c2nnc3n2-c2ccccc2SC3)cc1OC | 11 | -4 | -2 | 2 | 4 | -6
CC(CN1CCCCC1)NC(=O)c1cc(-c2ccccn2)nc2ccc(Cl)cc12 (stereo not given) | -29 | -14 | 3 | 1 | 9 | -14
CCN(CC1CCCO1)C(=O)CCc1nnc(Cc2ccc3c(c2)OCO3)o1 (stereo not given) | -11 | -12 | 2 | 6 | 82* | -18
Cc1cc(C(F)(F)F)nc(-n2cc(-c3ccccc3)nn2)n1 | -31 | -29 | -7 | 2 | 8 | -45
O=C(Nc1ccc(F)cc1F)c1cccc(C(=O)Nc2ccc(F)cc2F)n1 | 87* | nt | -3 | nt | nt | 15
CCCc1n(CC(O)COC2CCCCC2)c2ccccc2[n+]1C (stereo not given) | 11 | -11 | -3 | 26* | 55* | -13
COc1ccc(C(=O)NN=C2CCCC2)cc1OC | -17 | nt | 8 | nt | nt | -32
CC(=O)Oc1ccc(C2C3=C(CC(C)(C)CC3=O)Nc3cc4c(cc32)OCCO4)cc1 (stereo not given) | 14 | -10 | 2 | 2 | 8 | -8
CS(=O)(=O)N1CCc2cc(C(=O)N3CCN(c4ccc(F)cc4)CC3)ccc21 | 15 | nt | 0 | nt | nt | 9
SMILES | aSyn UTR inh | APP transl inh | IEC-6 cytotox | Ba/F3 V617F tox | BaF3 parental | KLF5 inhibitor
CN1CCN(C2Cc3cc(Cl)ccc3Sc3cc(F)ccc32)CC1 (stereo not given) | 101* | nt | nt | nt | nt | nt
C=CCc1cc(Cl)ccc1OCCOCCNCCOC | 20 | 6 | 1 | -1 | 9 | -20
OC(CNCCc1ccc(Cl)cc1)COc1ccc2ccccc2c1 (stereo not given) | nt | -4 | 8 | 3 | 0 | 2
CCCOc1ccc(Br)cc1CSC(=N)N | -35 | -1 | 21 | 38* | 41* | -16
CC1CCC(C(C)C)C(OCC[N+](C)(C)C)C1 (stereo not given) | -11 | 12 | 4 | 37* | 42* | 3
N#Cc1ccc(-c2cn(-c3ccccc3)c3[n+]2CCCS3)cc1 | 3 | -8 | -6 | -3 | 2 | -22
CC(=O)NC(c1ccc(C)cc1)c1cc([N+](=O)[O-])c2cccnc2c1O (stereo not given) | 55 | 6 | -4 | -3 | 7 | -37
COc1cc2ccccc2cc1C(=O)Nc1sc2c(c1C(N)=O)CCN(C(C)C)C2 | 102* | nt | 15 | nt | nt | -11
COc1ccc(-c2cc3nc(C)cc(N)n3n2)cc1 | 45 | -147 | 22* | 21 | 22 | -21
O=C(CNc1ccccc1)N/N=C/c1c(O)ccc2ccccc12 | 69* | nt | 5 | nt | nt | 12
COc1ccccc1-n1c(-c2ccccc2)c[n+]2c1CCc1ccccc1-2 | 6 | 13 | 24* | 101* | 79* | 20
CC(=O)N1CCOc2ccc(S(=O)(=O)N3CCN(c4cc(C)ccc4C)CC3)cc21 | 12 | nt | 6 | nt | nt | -9
COc1ccc(Nc2oc(COc3ccc(OC)cc3)nc2C#N)cc1 | 78* | 4 | 1 | -3 | -2 | 4
O=C(OCn1ncc(Br)c(Br)c1=O)c1c(F)cccc1F | ? | 96* | 11 | 74* | 67* | -39
COc1cccc(NC(=O)CSc2nc3ccccc3nc2N2CCCC2)c1 | 24 | nt | 9 | nt | nt | -8
CCOCCOC(=O)C1=C(C)NC(=O)NC1c1cc2c(cc1Br)OCO2 (stereo not given) | 13 | nt | 0 | nt | nt | -38
COc1ccc(CC(=O)Nc2ccccc2NC(=O)Cc2ccc(OC)cc2)cc1 | -3 | nt | -2 | nt | nt | -12
CCOC(=O)Cc1nnc(NC(=O)CSc2nc3ccccc3[nH]2)s1 | -4 | nt | 1 | 4 | -1 | -5
Cc1csc(C(=O)O)c1NC(=O)c1c(Cl)cccc1Cl | 7 | nt | -2 | nt | nt | -7
Cc1ccc2ccc3cccnc3c2n1 | -51 | nt | 72* | nt | nt | -21
CC(C)(C)c1nnc(N/N=C/c2cc(Br)ccc2O)n(N)c1=O | 116* | 80* | -3 | 0 | 1 | 9
O=c1cc(CSc2nnc(-c3cccs3)n2Cc2ccccc2)nc2sc3ccccc3n12 | -16 | 5 | 2 | 43* | 55* | -6
O=C(N/N=C/c1cc(Cl)ccc1O)c1ccc(Br)cc1 | nt | 56* | 11 | 2 | 7 | 19
Cc1c(NC(=O)CSc2nnc3c4ccccc4n(CCc4ccccc4)c3n2)c(=O)n(-c2ccccc2)n1C | -25 | -15 | 60* | -1 | 6 | 24
